# Experimental data reported in PubChem BioAssay AID1851 (National Center for Advancing Translational Sciences (NCATS), 2009).
# Among all 16,000 compounds or so, about 2,600 (16%) were called active. Not shown: some 20% with an inconclusive outcome. These entries were drawn from the full list. Values without a mark were called inactive. Calls come from the whole dose curve; as a rule, active = well fitted curve in the direction sought with a large enough effect; inconclusive = small, poorly fitted or top-dose-only effect, or effect the other way; inactive = no such curve, though single readings can be large or run the other way.
# Target: Cytochrome P450 2D6 (Homo sapiens) (UniProt P10635)
# Experiment: Cytochrome panel assay with activity outcomes
# Conditions: recombinant CYP, pro-luciferin dealkylation, luminescence, p450-cyp2d6; series mostly up to 57.1 µM; activity, negative = inhibition: at the top concentration
# % is set by controls: 0 for no effect and ±100 for the full control effect.
# Chain of Cytochrome P450 2D6 (Homo sapiens) (P10635 whole entry, looked up): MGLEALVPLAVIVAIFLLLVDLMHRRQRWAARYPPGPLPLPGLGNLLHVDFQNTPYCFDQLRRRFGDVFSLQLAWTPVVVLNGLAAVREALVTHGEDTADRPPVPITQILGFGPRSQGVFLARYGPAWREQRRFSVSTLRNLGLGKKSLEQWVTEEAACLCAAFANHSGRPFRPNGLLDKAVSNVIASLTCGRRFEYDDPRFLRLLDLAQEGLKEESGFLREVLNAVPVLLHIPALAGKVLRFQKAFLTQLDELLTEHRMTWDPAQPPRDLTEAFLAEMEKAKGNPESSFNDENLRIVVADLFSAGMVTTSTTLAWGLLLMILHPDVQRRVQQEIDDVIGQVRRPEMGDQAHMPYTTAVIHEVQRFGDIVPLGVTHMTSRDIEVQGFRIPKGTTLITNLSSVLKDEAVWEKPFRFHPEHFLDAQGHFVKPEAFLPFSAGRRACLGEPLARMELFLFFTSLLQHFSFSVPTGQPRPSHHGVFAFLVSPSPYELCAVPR
Structure (SMILES),"activity, negative = inhibition",AC50
Brc1ccc2ncnc(Nc3cccc4ccccc34)c2c1,,14.1 µM (active)
C/C(N)=C(/C#N)C(=O)CSc1nnc(COc2cc(C)ccc2C)o1,0.41%,
O=C(Oc1c(Br)cc(C(=S)N2CCOCC2)cc1Br)c1ccc(Cl)cc1,-11.2%,
Cc1cccc2c1Oc1ccccc1[C@@H]2NC(=O)c1ccc([N+](=O)[O-])cc1,13.1% [at 11.4 µM],
CCN(CC)S(=O)(=O)c1ccc(OC)c(NC(=O)CSc2ccccc2)c1,-21.4%,
Cc1cccc(OCCn2c(-c3ccco3)nc3ccccc32)c1,,5.01 µM (active)
O=[N+]([O-])c1nccn1C[C@H](O)CN1CCCCC1,9.02% [at 11.4 µM],
CCCC1S/C(=N/N=C/c2ccc(OC)cc2)N(Cc2ccc(OC)cc2)C1=O (configuration not stated),-23%,
COc1ccc(-c2cc(C(=O)Nc3cc(OC)c(OC)c(OC)c3)no2)cc1OC,-1.21%,
CC(C)[C@H](CO)Nc1nc(Nc2ccc(C(=O)O)c(Cl)c2)c2ncn(C(C)C)c2n1,2.31%,
COc1ccc(-c2nc3ccccc3c(=O)n2N)cc1,-1.03%,
O=C(O)C1C2C=CC(C2)C1C(=O)N1CCN(C/C=C/c2ccccc2)CC1 (configuration not stated),-10.1%,
CC(=O)OC[C@@H]1O[C@H](CCO/N=C\[C@@H](C)[C@H](OCc2ccccc2)C(C)C)C=C[C@@H]1OC(C)=O,-18.8% [at 11.4 µM],
C[N+](C)(C)c1ccc([C@H](N)C(=O)O)cc1,6.78% [at 11.4 µM],
CC1(C)CC(=O)C2=C(C1)N(Cc1cccnc1)C(=O)C2(NC(=O)c1cccnc1)C(F)(F)F (configuration not stated),12.6%,
COc1ccccc1CNc1nc(-c2ccc3c(c2)OCO3)nc2ccccc12,,10 µM (active)
FC(F)(F)c1ccccc1-n1ccnc1,-10.7%,
CC(C)c1ccc(C(=O)CC2(O)C(=O)N(CN3CCOCC3)c3ccccc32)cc1 (configuration not stated),17.8%,
C(=C1/CCCC2=C1Nc1ncnn1C2c1ccccc1)/c1ccccc1 (configuration not stated),2.54%,
COC(=O)c1ccc(Oc2nc(N(C)C)nc(N3CCOCC3)n2)cc1,14%,
Cc1cccc(NC(=O)c2ccc([N+](=O)[O-])o2)n1,-26.8%,
CC(=O)C1=NOC(CNC(=O)c2c(-c3ccccc3Cl)noc2C)C1 (configuration not stated),-4.95%,
CO[C@@H]1COC(=O)[C@H](COCc2ccccc2)NC(=O)C/C=C\[C@@H](C)[C@H](OC)COC(=O)[C@@H](C)NC(=O)C/C=C\[C@H]1C,0.0549% [at 11.4 µM],
CCN(CC)CCCNC(=O)CC1Sc2ccccc2NC1=O (configuration not stated),,5.01 µM (active)

Structure (SMILES),"activity, negative = inhibition",AC50
O=C(c1ccc2c(=O)n(CC3CCCO3)c(=S)[nH]c2c1)N1CCN(c2ccccc2)CC1 (configuration not stated),-17.4%,
CCCCNC(=O)NS(=O)(=O)c1ccc(C(=O)OC(C)C)o1,8.69%,
COc1ccccc1-c1nccc(NCc2cccc(C)c2)n1,,1.58 µM (active)
c1ccc2c(CC3=NCCN3)cccc2c1,,7.94 µM (active)
CCOC(=O)CNS(=O)(=O)c1cc(-c2nn(C)c(=O)c3ccccc23)ccc1C,-17%,
CN1CCN(/C=N/C2=C(C#N)C(c3ccccc3)C3=C(CC(C)(C)CC3=O)O2)CC1 (configuration not stated),5.01%,
COc1cc(NC(=O)C2CCN(S(=O)(=O)c3cccc4nonc34)CC2)cc(OC)c1,,0.562 µM (active)
S=C(NCc1ccccn1)Nc1cccc(Cl)c1,-6.51%,
COc1ccc(-c2nnc3n2N=C(C)CS3)cc1,14.1%,
Cc1cc(CSc2ccccc2)ccc1NC(=O)COc1ccccc1,-20.7%,
CC1CCN(c2ccc(S(=O)(=O)Nc3cc(C(=O)O)cc(C(=O)O)c3)cc2[N+](=O)[O-])CC1,-13.6%,
O=C(O)[C@@H]1CCCN1Cc1ccc2c(c1)OCO2,7.95% [at 11.4 µM],
O=C(CC1C(=O)NCCN1C(=S)Nc1ccccc1)Nc1ccc2c(c1)OCCO2 (configuration not stated),4.52%,
Cn1cccc1CC(=O)N/N=C\c1cccs1,,inactive
C#CCCCO/N=C1/C[C@@H](O)[C@@H](O)[C@@H]2[C@@H]3C(=O)N(C[C@@H]4CCCO4)C(=O)[C@H]3CC[C@@H]12,9.44% [at 11.4 µM],
Cc1ccc(SCCNC(=O)c2ccc(C)c(S(=O)(=O)Nc3ccccc3C)c2)cc1,,7.94 µM (active)
CSc1cc(C)nc(NC(C)=O)n1,-5.56%,
Cc1ccc(N2C(=O)CSC2c2cccnc2)cc1F (configuration not stated),-6.23%,
CCCCCOc1ccc(NC(=O)C(=O)NCCC2=CCCCC2)cc1,-1.79%,
CCOC(=O)CSc1nnc(CSc2nc3sc4c(c3c(=O)[nH]2)CCCC4)n1-c1ccccc1,,inactive
COC(=O)c1ccc(NC(=O)c2ccccc2)o1,12.2%,
O=[N+]([O-])c1ccc2c(c1)S(=O)c1ccccc1-2 (configuration not stated),-5.2% [at 11.4 µM],
O=C(CN1CCN(S(=O)(=O)c2ccccc2)CC1)NC(=O)NCc1ccccc1,30.7%,
